Compounds with a hit are over-represented: about 11% of the library has one in this group of screens.
PNC inhibitor = blocks assembly of the perinucleolar compartment. PC3M PTB-GFP, PNC prevalence imaging, 16 h; active compounds read low. activity change (PNC), negative = inhibition, % at 10 µM. 140,000 compounds, 3.1% hits;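 active means readout at or below -70, meaning at least 70% loss of cells showing the perinucleolar compartment, a nuclear body marking cancer cells; inconclusive means readout between -30 and a set limit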;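 further: plate controls were DMSO wells for no effect and camptothecin positive control wells for full effect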
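Compounds are pinned in duplicate onto adhered PC3M cells stably expressing GFP-tagged PTB and incubated 16 h at 37 C. Cells are then fixed, nuclei stained with Hoechst, and PNC-positive cells counted.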
ALDH1A1 block = blocks purified human ALDH1A1 activity | P00352 | Purified ALDH1A1, NADH fluorescence, propionaldehyde substrate | Potency, µM (titrated, usually from 75.3 µM), without a hit: at the highest dose activity, negative = inhibition, actives largely listed as inhibitors | 220,000 compounds, 7.3% hits | AID 1030; active means well fitted inhibition curve with a large enough effect, not every such curve was filed as active; inconclusive means small, poorly fitted or top-dose-only effect, or another doubt; inactive means no such curve, though single readings can be large or run the other way;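 further: potency means the concentration at half of the fitted maximal effect; plate controls were no enzyme wells and a reference inhibitor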
Target sequence (P00352 whole entry, looked up): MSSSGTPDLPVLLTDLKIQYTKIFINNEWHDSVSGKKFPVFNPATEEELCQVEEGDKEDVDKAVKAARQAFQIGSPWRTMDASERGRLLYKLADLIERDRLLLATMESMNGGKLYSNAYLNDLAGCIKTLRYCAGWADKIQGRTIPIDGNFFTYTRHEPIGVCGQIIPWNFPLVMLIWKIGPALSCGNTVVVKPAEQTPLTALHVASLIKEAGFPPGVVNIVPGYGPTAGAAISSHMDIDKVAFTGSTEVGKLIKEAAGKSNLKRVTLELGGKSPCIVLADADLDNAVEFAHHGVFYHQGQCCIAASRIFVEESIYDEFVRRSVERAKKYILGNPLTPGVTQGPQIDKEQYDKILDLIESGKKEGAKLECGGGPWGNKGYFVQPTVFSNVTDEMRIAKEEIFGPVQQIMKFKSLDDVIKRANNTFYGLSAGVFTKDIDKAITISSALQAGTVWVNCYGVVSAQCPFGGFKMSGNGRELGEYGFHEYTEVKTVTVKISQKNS
HttQ103 aggreg = reduces HttQ103-GFP aggregates in PC12 cells | AID 1688 | PC12 HttQ103-GFP aggregates, Acumen cytometry, 40 h | 220,000 compounds, 1.1% hits | Potency, µM (titrated, usually from 46.1 µM), inactives show at the top dose activity change, negative = inhibition, most hits filed as inhibitors; further: potency means the concentration at half of the fitted maximal effect; on the % scale 0 is the no-effect control and ±100 the full control effect; nearly all actives have a fitted effect of over 60% in size
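Huntingtin Q103 exon 1–GFP aggregates in induced PC12 cells (100 nM tebufenozide) were quantified by cytometry from lysates, with compounds dosed in titration.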
HTT cytoprotect = Huntington cell model cytoprotection by ATP luminescence. 230,000 compounds, 0.14% hits. Potency, µM (titrated, usually from 56.4 µM), inactives show cytoprotection (ATP increase), usual class: activators. PC12 HTT-Q103 induced, cytoprotection, ATP luminescence, 40 h; further: potency means the concentration at half of the fitted maximal effect; % of control where 0% means no effect; nearly all actives have a fitted effect of over 45% in size
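Compounds added alongside 100 nM tebufenozide, which induces toxic Q103 huntingtin exon 1-GFP in stable PC12 cells; surviving cells quantified by luminescent ATP measurement. Medium: phenol red-free DMEM, 5% equine and 5% calf serum.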
HPGD inh = HPGD (human) dehydrogenase inhibition; P15428; purified HPGD, NADH fluorescence kinetic, PGE2 substrate; Potency, µM, for inactives: at the highest dose activity change, negative = inhibition, most hits filed as inhibitors; 150,000 compounds, 4.3% hits; AID 894; active means well fitted inhibition curve with a large enough effect, not every such curve was filed as active; inconclusive means small, poorly fitted or top-dose-only effect, or another doubt; inactive means no such curve, though single readings can be large or run the other way; further: potency means the concentration at half of the fitted maximal effect; on the % scale 0 is the no-effect control and ±100 the full control effect
Target sequence (P15428 whole entry, looked up): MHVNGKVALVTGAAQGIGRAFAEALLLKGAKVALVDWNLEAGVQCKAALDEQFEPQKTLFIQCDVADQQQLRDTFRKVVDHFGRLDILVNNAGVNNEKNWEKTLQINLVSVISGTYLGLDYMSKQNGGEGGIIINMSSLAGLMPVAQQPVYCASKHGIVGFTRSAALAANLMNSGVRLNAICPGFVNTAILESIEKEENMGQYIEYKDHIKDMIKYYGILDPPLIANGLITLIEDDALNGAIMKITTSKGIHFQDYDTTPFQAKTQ
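NADH formation kinetics: reaction with 30 uM PGE2 and 1 mM NAD+ (final), 20 nM enzyme, Tris-HCl pH 8 with Tween 20, after 15 min compound preincubation at room temperature. Fluorescence change, last versus first of five reads.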
RGS12 GoLoco inh = RGS12 GoLoco-Gai1 interaction inhibition. 230,000 compounds, 0.44% hits. Potency, µM (titrated, usually from 61.6 µM), without a hit: at the highest dose activity, negative = inhibition, hits mostly inhibitors. Gai1:RGS12 GoLoco peptide FP, rhodamine, 10 min; active means well fitted inhibition curve with a large enough effect, not every such curve was filed as active; inactive means no such curve, though single readings can be large or run the other way; further: potency means the concentration at half of the fitted maximal effect; on the % scale 0 is the no-effect control and ±100 the full control effect; nearly all actives have a fitted effect of over 30% in size
The depositor's hits bear a star; i = inactive; ? = inconclusive; nt = no result shown; [ ] = remark or other dose. Unless noted, the call rests on the fitted dose curve; in most records, active means well fitted curve in the direction sought with a large enough effect; inconclusive means small, poorly fitted or top-dose-only effect, or another doubt; inactive means no such curve, though single readings can be large; an effect the other way counts as inactive or inconclusive.

SMILES	PNC inhibitor	ALDH1A1 block	HttQ103 aggreg	HTT cytoprotect	HPGD inh	RGS12 GoLoco inh
Cc1ccsc1/C=N\NC(=O)c1n[nH]c2c1CCC2	?	-7%	-12%	-43%[10 µM]	-30%	16%
CCOC(=O)CSc1nnc([C@H](Cc2ccccc2)NC(=O)OC(C)(C)C)o1	1	-15%	4%	-11%	-11%	-5%
Clc1ccc(-c2nn3c(C4COc5ccccc5O4)nnc3s2)cc1 (configuration not stated)	2	7.9µM*	-10%	-11%[0.074 µM]	13µM*	3%
COc1cccc(CNc2ncn[nH]2)c1OCc1ccc(F)cc1	nt	28µM*	-11%[9.22 µM]	-5%[10 µM]	nt	11%
c1ccc(CCc2ccccc2-c2nc(-c3cccnc3)no2)cc1	34	?	20µM*	-13%	-30%	14%
Cc1ccccc1Nc1nc(N)nc(COC(=O)/C=C/c2ccco2)n1	nt	?	17%	5%[10 µM]	nt	15%
Cc1cnc(C(=O)Nc2ccc(C(=O)N3CCCCC3)cc2)cn1	4	-3%	7%	-6%	0.28µM*	3%
O=C(CCc1nc(-c2ccccc2)no1)NC1CCCCC1	5	?	5%	-11%	18µM*	8%
CC(C)(C)NCc1cc2ccccc2[nH]c1=O	-11	20µM*	4%[9.22 µM]	-21%	?	-2%
CC1CCC(NC(=O)C2CCN(C(=O)NC3CCCCC3)CC2)CC1 (configuration not stated)	?	0%	3%	-5%	-4%	-4%
Cc1sc2nc(CSc3nc4ccccc4s3)[nH]c(=O)c2c1C	nt	7.9µM*	15%	7%	nt	93%
CCOc1ccc2c(c1)c1nnc(SCC(=O)N3CCCCC3C)nc1n2C (configuration not stated)	5	13µM*	-7%	-21%	16µM*	0%
O=c1/c(=C\c2ccc(O)cc2)sc2n1C(c1ccccc1)C(c1ccccc1)=NN=2 (configuration not stated)	37	8.9µM*	-30%	-61%	16µM*	180%
CCCCc1c(C)nc2ccc(Br)cc2c1SCCC#N	?	6%	?	-16%[10 µM]	-12%	-1%
CCOc1ccc(NC(=O)c2ccccc2CO)cc1	9	7%	-4%	-39%	-6%	10%
COc1ccc(OC)c(N(CC(=O)Nc2cccc(C(F)(F)F)c2)S(C)(=O)=O)c1	nt	-4%	30%	-43%	nt	10%
Cc1cc2nc(Sc3c([N+](=O)[O-])nc(C)n3Cc3ccccc3)[nH]c2cc1C	?	1.1µM*	1%	32%[10 µM]	-22%	-5%
Oc1cccc(/C=N/NC(=S)Nc2cccnc2)c1O	?	?	?	nt	32µM*	-12%
Cc1ccc(NC(=O)N2CCCC(C(=O)O)C2)cc1 (configuration not stated)	nt	nt	-7%[9.22 µM]	26%[10 µM]	nt	3%
O=C1C[C@H]2C(=O)[C@@H]1[C@@H](C(=O)O)[C@H]2C(=O)O	nt	8%[13.5 µM]	nt	-22%[10 µM]	-6%	6%[14.2 µM]
COC(=O)c1ccc(CN(c2ccc(C)cc2)S(=O)(=O)c2ccc3c(c2)OCCO3)o1	-15	?	1%	-18%	-17%	-5%
C[C@@H](COc1ccc(/C=C\c2ccccc2)cc1)[N+](C)(C)C	nt	nt	nt	-16%[1.9 µM]	nt	nt
Cc1ccc(SCCC(=O)NCc2ccco2)cc1	17	-14%	9%	-13%	28µM*	2%
Cc1ccc(-c2nn(CC(=O)NCc3ccco3)c(=O)c3ccccc23)cc1	-111*	9%	-8%	-3%[10 µM]	-16%	12%
Cc1cn(-c2ccc(Br)cc2)[nH]c1=O	?	4%	3%	-1%[10 µM]	25µM*	4%
SMILES	PNC inhibitor	ALDH1A1 block	HttQ103 aggreg	HTT cytoprotect	HPGD inh	RGS12 GoLoco inh
Clc1ccc(Cc2nc(-c3cccnc3)no2)cc1	-93*	-2%	4%	-17%	1%	4%
COc1cc(C(=O)OCC(=O)N(C)Cc2ccccc2)cc(OC)c1OC	-100*	2%	9%	-3%[10 µM]	-12%	6%
CC1=Nc2ccccc2/C1=C\c1nc(-c2ccc(F)cc2)oc1O	57	0%	29%	-9%[10 µM]	-15%	12%
Cc1[nH]c2ccccc2c1C(=O)CSc1ccccn1	nt	?	-1%[9.22 µM]	-11%[10 µM]	nt	38%
Cc1cccc(-n2nnnc2SCC(=O)c2cc(C)n(CC3CCCO3)c2C)c1 (configuration not stated)	64	7.9µM*	16%	-20%	-10%	-1%
CC(=O)OCC1OC(C#Cc2ccc(Br)cc2)C=CC1OC(C)=O (configuration not stated)	nt	-5%[13.5 µM]	nt	7%[10 µM]	nt	nt
O=C(NNC(=O)c1sccc1-n1cccc1)c1cccs1	nt	0%	17%	21%	nt	3%
Cc1ccc(-n2nnc3c(=O)n(CC(=O)OCc4ccccc4)cnc32)cc1	-13	-7%	0.0028µM*	nt	-18%	6%
CN(C)CCCNC(=O)c1ccc(Cc2nc3ccccc3[nH]2)cc1	nt	2%	nt	nt	-10%	nt
NCCCC(N)CC(=O)NC1CNC(=O)C(C2CC(O)N=C(N)N2)NC(=O)/C(=C/NC(N)=O)NC(=O)C(CO)NC(=O)C(CO)NC1=O (configuration not stated)	nt	nt	-18%	6%	nt	8%
Cc1ccc(S(=O)(=O)N2CCC(C(=O)NNC(=O)c3ccccc3)CC2)cc1	nt	7%	9%	nt	nt	9%
CC(C)N(CC(=O)Nc1ccc(Cl)cc1C(F)(F)F)C(=O)CCl	nt	1.8µM*	14µM*	-7%	nt	0%
COc1ccc(Cl)cc1-c1nc(-c2ccc(NC(=O)c3cccs3)cc2)no1	-19	?	3%	nt	?	13%
O=C(NCc1ccccn1)c1ccc(NC(=O)c2ccco2)cc1	?	?	13%	4%[0.074 µM]	14µM*	-6%
CCCn1c(C)nc2c(N(CCOC)CCOC)nc(C)nc21	nt	7%	nt	-6%	1%	4%
CCc1cc2c(nc1CC)CCN(CC/C(C)=N/O[C@@H]1O[C@H](COC(C)=O)[C@H](OC(C)=O)[C@H](OC(C)=O)[C@H]1OC(C)=O)C2	nt	17%[13.5 µM]	nt	18%[10 µM]	nt	nt
N#Cc1ccc(OCC(=O)OCC(=O)Nc2cc(C(F)(F)F)ccc2N2CCOCC2)cc1	-5	5%	-7%	7%[1.9 µM]	-11%	3%
N#CC1=C2SCN(Cc3ccccc3)CN2C(=O)CC1c1ccccc1F (configuration not stated)	-9	10µM*	6%	-25%	28µM*	-31%
COCCN=C1OC(=O)N2C(=O)C3=C4C(C[C@H]5C(=O)N(CC(=O)OC)C(=O)[C@H]5[C@H]4[C@@]12Cc1ccccc1)[C@H]1C(=O)N(CC(=O)OC)C(=O)[C@H]1[C@H]3C (some centres not stated)	nt	-6%	nt	8%	-8%	6%
CN(C)S(=O)(=O)c1cc(NC(=O)COC(=O)CCSc2ccc(Cl)cc2)ccc1Cl	-88*	?	17%	nt	-13%	3%
Fc1ccccc1Nc1nc(-c2ccncc2)nc2ccccc12	0	10%	-15%	?	-12%	8%
c1ccc(COc2ccc(CNCc3cccnc3)cc2)cc1	nt	2%	-18%	29%[10 µM]	nt	4%
